# TDP1 inh = inhibitors of human tyrosyl-DNA phosphodiesterase TDP1; hit rate 0.28% among 350,000; Potency, µM (doses to about 130 µM), usual class: inhibitors; recombinant TDP1, AlphaScreen DNA substrate cleavage; Q9NUW8; AID 485290; further: nearly all actives have a fitted effect of over 40% in size
#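 Enzyme-compound mixtures sat 15 min at room temperature, followed by a 5 min reaction with 15 nM final substrate and 10 min with AlphaScreen beads. Recombinant human Tdp1 was used at 1 nM final.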
# IL1B secr inh = inhibitors of inflammasome signaling (IL-1 beta secretion); AID 743279; activity change, % at 57.5 µM; THP-1 LPS/ATP IL-1B secretion, AlphaLISA, 16 h; stronger effect = lower value; hit rate 4.7% among 360,000; in the data active means activity change below about -50%; inconclusive means mostly about -30% to -49%
#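 THP-1 cells pretreated 1 hr with compounds (up to 57.5 uM final), then stimulated with LPS (250 ng/mL final) plus ATP (1.25 mM final); secreted IL-1B measured by AlphaLISA after 16 hr, decreased signal indicating inhibition.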
# DT40 TDP1 CPT = growth inhibition of DT40 Tdp1-/-;hTDP1 cells with camptothecin (screen for TDP1 inhibitors); chicken DT40 Tdp1-/-;hTDP1 cells + 20 nM CPT, ATP luminescence, 48 h; Potency, µM (titrated, usually from 46.2 µM), hits mostly inhibitors; hit rate 12% among 420,000; further: nearly all actives have a fitted effect of over 55% in size
#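 Chicken DT40 Tdp1-/- cells stably complemented with human TDP1 were seeded at 400 cells/well in medium containing 20 nM camptothecin, exposed to pin-transferred compounds, and grown at 37 °C for at least 48 hr. Viability was read as ATP luminescence.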
# CtBP-E1A blk = blocks the CtBP interaction with E1A. activity change, % (concentration not given with the values). AID 651724. AlphaScreen GST-E1A/His-CtBP binding, 1536-well; stronger effect = lower value. hit rate 0.49% among 340,000; in the data active means activity change below about -65%; inconclusive means mostly about -30% to -63%
#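 AlphaScreen with 125 nM GST-E1A and 125 nM His-CtBP (5X stocks) in Tris pH 8.0, 300 mM NaCl, BSA, Tween 20, TCEP. Compounds preincubated 2 h at 37 deg C, then glutathione donor/nickel acceptor beads added for 1 h at 37 deg C in dark.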
# TDP1 cell noCPT = qHTS for Inhibitors of human tyrosyl-DNA phosphodiesterase 1 (TDP1): qHTS in cells in absence of CPT; Potency, µM (titrated, usually from 46.2 µM), usual class: inhibitors; hit rate 15% among 420,000; DT40 Tdp1-/- hTDP1 cells, no CPT, ATP luminescence, 48 h; further: nearly all actives have a fitted effect of over 55% in size
#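 Stably hTDP1-transfected Tdp1-null chicken DT40 cells were treated with library compounds minus camptothecin and grown for at least 48 hr at 37 °C, after which cellular ATP was quantified by luminescence.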
# Six1-Eya2 inh = Six1/Eya2 interaction inhibition. hit rate 0.56% among 360,000. AID 651725. Q15475+O00167. activity change, % (test concentration not listed). AlphaScreen GST-Six1/His-Eya2 binding, biochemical; stronger effect = lower value; in the data active means activity change below about -65%; inconclusive means mostly about -30% to -63%
#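 Homogeneous AlphaScreen proximity assay pairing GST-Six1 with His-tagged Eya2 (added as 5X mix: 250 nM and 500 nM) in 50 mM Tris pH 8.0, 300 mM NaCl, 1 mM TCEP. Glutathione donor and nickel acceptor beads; 1 h, 37 °C, dark.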
# Hits are given with their value; . = inactive; ? = inconclusive; / = no result given; [ ] = dose if it differs, or a comment. Sampled rows, rich in hits. Any-hit rate of the full collection: about 18%. Unless noted, the call rests on the fitted dose curve; in most records, active means well fitted curve in the direction sought with a large enough effect; inconclusive means small, poorly fitted or top-dose-only effect, or another doubt; inactive means no such curve, though single readings can be large; an effect the other way counts as inactive or inconclusive.
SMILES,TDP1 inh,IL1B secr inh,DT40 TDP1 CPT,CtBP-E1A blk,TDP1 cell noCPT,Six1-Eya2 inh
Cc1ccc(-c2cc(C(=O)NCc3ccco3)c3ccccc3n2)s1,.,.,?,.,?,.
c1nc(NCC2CCCO2)c2[nH]cnc2n1 (stereo unspecified),/,.,.,.,.,.
CCOC(=O)/C(C#N)=C/c1c(N2CCN(C)CC2)nc2c(C)cccn2c1=O,/,.,.,.,.,.
CN(C)CC(=O)N1c2ccccc2Sc2ccc(Cl)cc21,.,.,.,.,.,.
NC(=O)C1CC(=O)N(c2ccc(OCC(=O)N3CCCC3)cc2)C1 (stereo unspecified),/,.,.,.,.,.
O=C(c1ccc2c(c1)N(Cc1cccc(Cl)c1)C(=O)c1ccccc1S2(=O)=O)N1CCN(Cc2ccccc2)CC1,.,/,15µM,/,9.2µM,/
O=S(=O)(Cc1ccc(Cl)cc1)Nc1ccc2c(c1)OCO2,.,-53.0,?,.,?,.
COCCNCC(O)CON=C1c2ccccc2-c2ccccc21 (stereo unspecified),.,-77,?,.,?,.
O=C(CCN1C(=O)C2C3CCC(C3)C2C1=O)Nc1ccccc1Cl (stereo unspecified),.,.,.,.,.,.
Cc1cccc(C(=O)OCC(=O)N(C)C(c2ccccc2)c2ccccc2)c1[N+](=O)[O-],.,.,11.6µM,.,7.31µM,.
CC(C)C(Cl)=NOC(=O)Nc1ccc(F)cc1,/,-100,1.5µM,.,2.3µM,.
CCOc1ccccc1NC(=O)C(c1ccccc1)N1CCN(CC(=O)N2CCOCC2)CC1 (stereo unspecified),.,.,23µM,.,.,.
CCCOc1ccc(Nc2cc(C)nc(C)n2)cc1,.,/,23µM,/,?,/
Clc1cc2cccnc2c2ncccc12,.,.,.,-96.0,.,-67.2
NCCN(Cc1ccc(Cl)c(Cl)c1)c1ccc(Br)cn1,/,/,3.98µM,/,3.98µM,/
CCOC(=O)N/N=C\C=C\c1ccco1,.,.,.,.,?,.
S=C(NCc1cccnc1)Nc1ccc(Cl)c(Cl)c1,.,-57.7,.,.,?,.
CCNc1ncc2nc(-c3ccc(F)cc3)c(=O)n(-c3ccc(OC)cc3)c2n1,/,/,0.731µM,/,0.581µM,/
COc1ccc(CC(=O)Nc2ccc(-c3nc4ccccc4s3)c(C)c2)cc1OC,.,/,?,/,25.9µM,/
COc1ccc(CCCc2nnc(SCC(=O)Nc3ccc(OC)cc3)o2)cc1,.,.,.,.,.,.
c1cnc2nc(-c3ccc4c(c3)OCO4)cn2c1,.,.,.,.,?,.
CC(OC(=O)c1ccccc1NS(=O)(=O)c1cccc(N)c1)C(=O)N(C)Cc1ccccc1 (stereo unspecified),.,.,?,.,23µM,.
CN(C)c1ccc(C=Cc2ccnc3ccccc23)cc1N,/,.,10.3µM,.,10.3µM,.
COc1cc(OC)cc(OC)c1,.,/,.,/,.,/
CC1CCCCN1CCCNC(=O)Cn1ncc2c3ccccc3n(Cc3ccccc3F)c2c1=O (stereo unspecified),.,/,?,/,18.4µM,/
CSc1cccc(NC(=O)c2cnn(-c3ccc(F)cc3)c2-n2cccc2)c1,.,/,/,/,/,/
CCNc1nc(NCC)n2c(SCC(=O)Nc3ccc(OC(F)F)cc3)nnc2n1,/,.,?,.,.,.

# Screening results: PubChem, National Center for Advancing Translational Sciences (NCATS)
